# According to PubChem BioAssay AID1851 (National Center for Advancing Translational Sciences (NCATS), 2009):
# Several values for one entry are separate records, joined by “and”; a condition that tells them apart may be missing. Equal entries are not always repeated. Hit rate of the full screen: of about 16,000 compounds, about 5,700 (36%) were called active. Inconclusive results (about 24%) are left out. The list shows a part of the results. Values without a mark were called inactive. Calls follow the shape of the dose curve; as a rule, active = well fitted curve in the direction sought with a large enough effect; inconclusive = small, poorly fitted or top-dose-only effect, or effect the other way; inactive = no such curve, though single readings can be large or run the other way.
# Target: Cytochrome P450 1A2 (Homo sapiens) (UniProt P05177)
# Sequence (P05177 whole entry, looked up): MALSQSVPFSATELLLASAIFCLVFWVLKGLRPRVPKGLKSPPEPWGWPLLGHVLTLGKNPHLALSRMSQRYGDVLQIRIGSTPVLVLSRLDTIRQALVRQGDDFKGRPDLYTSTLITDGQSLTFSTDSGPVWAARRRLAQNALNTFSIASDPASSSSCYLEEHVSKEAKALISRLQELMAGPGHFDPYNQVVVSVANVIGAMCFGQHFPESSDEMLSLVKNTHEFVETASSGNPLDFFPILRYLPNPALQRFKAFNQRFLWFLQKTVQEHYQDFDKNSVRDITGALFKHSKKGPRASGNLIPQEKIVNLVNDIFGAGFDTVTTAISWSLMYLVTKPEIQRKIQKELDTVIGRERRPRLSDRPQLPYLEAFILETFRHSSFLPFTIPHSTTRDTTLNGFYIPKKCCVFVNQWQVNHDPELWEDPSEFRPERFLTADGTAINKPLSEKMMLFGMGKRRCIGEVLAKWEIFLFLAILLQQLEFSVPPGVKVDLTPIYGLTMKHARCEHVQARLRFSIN
# Experiment: Cytochrome panel assay with activity outcomes
# Settings: recombinant CYP, pro-luciferin dealkylation, luminescence, p450-cyp1a2; series mostly up to 57.1 µM; activity, negative = inhibition: at the top concentration
# % is scaled to controls: 0 for no effect and ±100 for the full control effect.
SMILES,AC50,"activity, negative = inhibition"
NC(N)=NCCN=C(N)N,–,-17.5% [at 11.4 µM]
C[C@]12CC[C@H](O)CC1=CC[C@@H]1[C@H]2CC[C@]2(C)C(=O)CC[C@H]12,–,-11.6%
COC(=O)[C@@H]1[C@@H](O)[C@@]2(O)c3c(OC)cc(OC)cc3O[C@@]2(c2ccc(OC)cc2)[C@H]1c1ccccc1,–,-2.88% [at 11.4 µM]
O=P(O)(O)c1ccccc1 (tested in a mixture with another compound),–,7.14% [at 11.4 µM]
COc1ccc(C[C@@H]2NC[C@H](O)[C@@H]2OC(C)=O)cc1,–,0.14% [at 25.6 µM]
COc1cc2c(cc1O)C[C@H]1c3c(cc(O)c(OC)c3-2)CCN1C,2.51 µM (active),–
N[C@H](C(=O)O)c1cc(=O)[nH]o1,–,4.36%
CNC(C)(C)Cc1ccccc1,–,-1.89% [at 25.6 µM]
C[C@@]12CC[C@H](O)C[C@@H]1CC[C@@H]1[C@@H]2CC[C@@]2(C)[C@@H](C3=CC(=O)OC3)[C@H](O)C[C@]12O,–,-18.3% [at 11.4 µM]
COc1cc([C@@H](O)CN)ccc1O,–,2.29%
O=C(CNS(=O)(=O)c1cccs1)N1CCC2(CC1)OCCO2,–,2.75%
CCCCn1c(O)c(C(CC)=Nc2ccc(OC)cc2OC)c(=O)[nH]c1=O,12.6 µM (active),–
COc1cc(CN2CCN(C(=O)COc3ccccc3)CC2)cc(OC)c1OC,inactive,–
CC[C@@]1(O)C(=O)OCc2c1cc1n(c2=O)Cc2cc3c(NC(=O)CN)cccc3nc2-1,–,-12.3% [at 2.29 µM]
O=S(=O)(O)/C(=C\c1ccccc1)c1ccccc1 (tested in a mixture with another compound),–,-29% [at 2.29 µM]
CC[N+](CC)(CC)CCOc1cccc(OCC[N+](CC)(CC)CC)c1OCC[N+](CC)(CC)CC,–,-0.0726% [at 25.6 µM]
CC[C@H](CO)NC(=O)[C@@H]1C=C2c3cccc4c3c(cn4C)C[C@@H]2N(C)C1,inactive,–
C=C(C)[C@H]1CN[C@H](C(=O)O)[C@@H]1CC(=O)O,–,6.18%
CN(C)c1ccc(NC(=O)CN2C(=O)CN=C(c3ccccc3)c3ccccc32)cc1,10 µM (active),–
C[C@@]12CC[C@H]3[C@@H](CCC4=CC(=O)CC[C@]43C)[C@H]1CC[C@H]2C(=O)CO,–,-5.66% [at 25.6 µM]
Nc1nc(N)c(Cn2ccnc2)c(=O)[nH]1,–,-19.7% [at 11.4 µM]
N[C@H](Cc1c[nH]c2ccccc12)P(=O)(O)O,–,-15.7% [at 11.4 µM]
N#Cc1ccc(CN2CCCC3(CCN(C(=O)Oc4ccccc4)CC3)C2)cc1,–,-6.6%
O=C1NC(=S)NC(=O)C1=Cc1cccc2cc3ccccc3cc12,0.398 µM (active),–
CCOC(=O)c1c(NC(=O)C(c2ccccc2)c2ccccc2)sc2c1C1CCN2CC1,–,-3.75%

SMILES,AC50,"activity, negative = inhibition"
CC(O)(CS(=O)(=O)c1ccccc1)C(=O)Nc1cccc(C(F)(F)F)c1 (stereo not given),–,-24.9%
CC[C@@H](CO)NC(=O)[C@H]1C=C2c3cccc4c3c(cn4C)C[C@H]2N(C)C1,15.8 µM (active),–
C1CCc2nnnn2CC1,–,2.25%
CCC(=O)Nc1ccc(N2CCN(CC)CC2)c(Cl)c1,–,5.31%
COCCCNC(=S)NC1CC2CCCC(C1)N2Cc1cccs1 (stereo not given),–,5.68%
CCCC(CCC)C(=O)O,–,-4.79%
COc1ccc(NC(=O)N2CCCC3(CCN(C(=O)Oc4ccccc4)CC3)C2)cc1,12.6 µM (active),–
Oc1ccc2c3c1O[C@H]1c4[nH]c5ccccc5c4C[C@]4(O)[C@H](C2)N(CC2CC2)CC[C@@]314,–,-1.2%
Cc1cc(C)nc(NC2=NCCS2)n1,12.6 µM (active),–
O=[As](O)(O)c1ccc(N=Nc2ccc(O)cc2)cc1,–,-14.5% [at 11.4 µM]
CC1(C)N=C(N)N=C(N)N1c1cccc(C(=O)Nc2ccc(S(=O)(=O)F)cc2)c1,–,-15.8% [at 11.4 µM]
c1cnc(N2CCC3(CCNCC3)CC2)nc1,inactive,–
OC(c1ccccc1)(c1ccccc1)C1CCNCC1,–,-7.42% [at 25.6 µM]
NCCc1c[nH]c2ccc(C(N)=O)cc12,6.31 µM (active) and 1.26 µM (active),–
O=[As](O)(O)c1ccc(N=Nc2ccc([As](=O)(O)O)cc2)cc1,–,-13.9% [at 11.4 µM]
N=C1c2ccccc2CN1NC(=O)c1ccc(Cl)cc1,–,-3.35%
O=C(c1ccncc1)N1CCC2(CC1)CN(Cc1ccccc1)C2,inactive,–
CCCN1CCc2cc(O)cc3c2[C@H]1Cc1ccc(O)c(O)c1-3,12.6 µM (active),–
Cc1sc2ccccc2c1CC1=NCCN1,2.51 µM (active),–
Clc1ccc(C2=CCC[C@H]3CC[C@@H]2N3)cn1,15.8 µM (active),–
Cc1cc(OCc2ccc([N+](=O)[O-])cc2)c2c3c(c(=O)oc2c1)CCCC3,2.24 µM (active),–
CCN1C[C@@]2(COC)[C@H]3[C@@H](OC)[C@H]4C1[C@@]3([C@H](OC)C[C@@H]2O)[C@H]1C[C@@]2(O)[C@@H](OC(=O)c3ccccc3)[C@@H]1[C@@]4(OC(C)=O)[C@H](O)[C@@H]2OC,–,-4.7% [at 25.6 µM]
C[C@@H]1CC[C@@H]2N(C1)C[C@H]1[C@@](O)([C@H](O)C[C@]3(O)[C@H]4CC[C@H]5[C@]6(O)O[C@]4(C[C@]13O)[C@@]5(C)CC[C@@H]6O)[C@@]2(C)O,–,-15.8% [at 11.4 µM]
CCCCC1(CCCC)C(=O)NC(=Nc2cccc(C)c2)NC1=O,–,-9.88%
O=C(C1CC(=O)N(C2CCCC2)C1)N1CCC2(CC1)OCCO2 (stereo not given),–,0.726%
